# From PubChem BioAssay (NCATS)
# Values joined by “and” are separate entries in the source; they are usually repeats but may differ in a detail not shown here. Equal entries are not always repeated. Records with an inconclusive call do not appear. Entries that show only a call come without a potency. Active and inactive are the calls of the source. Calls come from the whole dose curve; as a rule, active = well fitted inhibition curve with a large enough effect; inconclusive = small, poorly fitted or top-dose-only effect; inactive = flat fitted curve, though single readings scatter.
# How the values were obtained:
# Assay in all cases: qHTS profiling for inhibitors of Plasmodium falciparum proliferation (AID 504749); note: nearly all actives have a fitted effect of over 60% in size
# Settings in all cases: P. falciparum in erythrocytes, SYBR Green DNA, 72 h; series mostly up to 28.7 µM
# CP269 = system: CP269
# Outline: (§1)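 Parasite proliferation within erythrocytes, 72 h exposure. Endpoint: SYBR Green I fluorescence after overnight lysis at room temperature. Controls: 0.29 uM artemisinin, DMSO.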
# CP286 = system: CP286
# Outline: as §1
# CP291 = system: CP291
# Outline: as §1
# CP297 = system: CP297
# Outline: as §1
# CP305 = system: CP305
# Outline: as §1
# CP315 = system: CP315
# Outline: as §1
# CP325 = system: CP325
# Outline: as §1
# CP329 = system: CP329
# Outline: as §1
# CP335 = system: CP335
# Outline: as §1
# DFO2036 = system: DFO2036
# Outline: as §1
# DIV14 = system: DIV14
# Outline: as §1
# DIV30 = system: DIV30
# Outline: as §1
# Dd2 = system: Dd2
# Outline: as §1
# ECU = system: ECU
# Outline: as §1
# FAB9 = system: FAB9
# Outline: as §1
# ICS = system: ICS
# Outline: as §1
# JCK = system: JCK
# Outline: as §1
# DIV17 = system: DIV17
# Outline: as §1
# GB4 = system: GB4
# Outline: as §1
# HB3 = system: HB3
# Outline: as §1
# Potency is the fitted concentration of half-maximal effect.
SMILES,Potency (CP269),Potency (CP286),Potency (CP291),Potency (CP297),Potency (CP305),Potency (CP315),Potency (CP325),Potency (CP329),Potency (CP335),Potency (DFO2036),Potency (DIV14),Potency (DIV30),Potency (Dd2),Potency (ECU),Potency (FAB9),Potency (ICS),Potency (JCK),Potency (DIV17),Potency (GB4),Potency (HB3)
CCC1(c2ccccc2)CCC(=O)NC1=O (centres undefined),inactive,inactive,inactive,inactive,inactive,inactive,inactive,inactive,inactive,inactive,inactive,inactive,inactive,inactive,inactive,11.2 µM (active),inactive,,,
CN(C)C(=S)SSC(=S)N(C)C,2.13 µM (active),1.26 µM (active),3.01 µM (active),4.26 µM (active),2.39 µM (active),4.78 µM (active),2.39 µM (active),3.79 µM (active),1.51 µM (active),2.82 µM (active),1.9 µM (active),1.69 µM (active),1 µM (active),6.31 µM (active),6.31 µM (active),0.891 µM (active),8.91 µM (active),1.51 µM (active),2.13 µM (active),1.26 µM (active)
CCNc1nc(Cl)nc(NCC)n1,inactive,inactive,inactive,inactive,inactive,inactive,inactive,inactive,inactive,inactive,inactive,inactive,inactive,inactive,inactive,inactive,inactive,inactive,inactive,inactive
CC(C)[N+](C)(CCC(C(N)=O)(c1ccccc1)c1ccccc1)C(C)C,inactive,inactive,inactive,inactive,inactive,inactive,inactive,inactive,inactive,inactive,inactive,inactive,inactive,inactive,inactive,inactive,inactive,inactive,inactive,inactive
COC(=O)C1=CCCN(C)C1,inactive,inactive,inactive,inactive,inactive,inactive,inactive,inactive,inactive,inactive,inactive,inactive,inactive,inactive,inactive,inactive,inactive,inactive,inactive,inactive
C[C@]12CC[C@H]3[C@@H](CC=C4C[C@@H](O)CC[C@@]43C)[C@@H]1CC[C@@H]2O,inactive,inactive,inactive,inactive,inactive,inactive,inactive,inactive,inactive,inactive,inactive,inactive,inactive,inactive,inactive,inactive,inactive,inactive,inactive,inactive
NC(=O)OCCCc1ccccc1,inactive,inactive,inactive,inactive,inactive,inactive,inactive,inactive,inactive,inactive,inactive,inactive,inactive,inactive,inactive,inactive,inactive,inactive,inactive,inactive
COP(=O)(OC)C(O)C(Cl)(Cl)Cl (centres undefined),inactive,inactive,inactive,inactive,inactive,inactive,inactive,inactive,inactive,inactive,inactive,inactive,inactive,,inactive,,inactive,inactive,,inactive
CCS(=O)(=O)C(C)(C)S(=O)(=O)CC,inactive,inactive,inactive,inactive,inactive,inactive,inactive,inactive,inactive,inactive,inactive,inactive,inactive,inactive,inactive,inactive,inactive,inactive,inactive,inactive
NC(=O)CN1CCCC1=O,inactive,inactive,inactive,inactive,inactive,inactive,inactive,inactive,inactive,inactive,inactive,inactive,inactive,inactive,inactive,inactive,inactive,inactive,inactive,inactive
CC[n+]1c(-c2ccccc2)c2cc(N)ccc2c2ccc(N)cc21,120 nM (active) and 478 nM (active),70.8 nM (active) and 158 nM (active),151 nM (active) and 601 nM (active),169 nM (active) and 478 nM (active),84.9 nM (active) and 379 nM (active),478 nM (active) and 1.69 µM (active),95.3 nM (active) and 379 nM (active),107 nM (active) and 426 nM (active),84.9 nM (active) and 239 nM (active),89.1 nM (active) and 251 nM (active),53.6 nM (active) and 107 nM (active),426 nM (active) and 1.9 µM (active),20 nM (active) and 100 nM (active),141 nM (active) and 447 nM (active),79.4 nM (active) and 89.1 nM (active),44.7 nM (active) and 126 nM (active),79.4 nM (active) and 282 nM (active),53.6 nM (active) and 151 nM (active),75.7 nM (active) and 169 nM (active),126 nM (active) and 316 nM (active)
O=c1n(Cl)c(=O)n(Cl)c(=O)n1Cl,inactive,inactive,inactive,inactive,inactive,inactive,inactive,inactive,inactive,inactive,inactive,inactive,inactive,inactive,inactive,inactive,inactive,inactive,inactive,inactive
